Data: PubChem BioAssay AID1159606 (Sanford-Burnham Center for Chemical Genomics, 2016)
The whole screen tested about 360,000 compounds, of which about 7,300 (2%) were called active. Many of the other results were omitted from the sample, so actives are more common in it than they were. Unmarked numbers belong to inactive results. Cut-off read from the data, not from the text of the source: active = inhibition above about 50%; inactive = the rest.

Assay: blockers of TWEAK-induced Fn14 reporter activity – luciferase reporter cells, uHTS, primary screen (AID 1159606)
Details: TWEAK-stimulated Fn14 reporter cells, luciferase luminescence, 8 h; at 10 µM; hits give high values

| SMILES | inhibition |
| --- | --- |
| CCS(=O)(=O)c1ccc2c(c1)N(S(=O)(=O)c1ccccc1)CC(C(=O)O)O2 (stereo not drawn) | -19.1% |
| COc1cccc(CN2C(=O)CCC2(C)C(=O)NC2CCCCCC2)c1 (stereo not drawn) | 9.99% |
| OCCCNc1nccc(-c2cc(Nc3cccc(Cl)c3)ncn2)n1 | 97.3% (active) |
| COC(=O)[C@@]1(Cc2ccc(F)cc2)[C@H]2c3cc(C(=O)N4CCCC4)n(Cc4ccc(OC(F)(F)F)cc4)c3C[C@H]2CN1C(=O)c1ccccc1 | 18.4% |
| CCN(CC)C(=O)c1sc2nc(-c3ccccc3)ccc2c1N | 69.9% (active) |
| O=C1OCCOC2CCCc3oc(-c4ccccc4)c1c32 (stereo not drawn) | 16.6% |
| O=C(Nc1ccccn1)C1CCN(S(=O)(=O)c2ccccc2)CC1 | -18.5% |
| COc1cccc2sc(N(CCCN(C)C)C(=O)CCS(=O)(=O)c3ccccc3)nc12 | 77.6% (active) |
| O=C(CCN1CCc2ccccc2C(O)(c2ccccc2)C1)c1ccc2c(c1)OCCO2 (stereo not drawn) | 60.1% (active) |
| O=C(OCC(=O)N1CCOCC1)c1ccc(N2CCOCC2)c([N+](=O)[O-])c1 | -16.3% |
| Cc1nc(NC(=O)c2ccc3c(c2)OCCO3)ccc1Br | 30.4% |
| COc1ccc(/C(O)=C2/C(=O)C(=O)N(c3nc(C)c(C)s3)C2c2ccco2)cc1 (stereo not drawn) | 15.4% |
| O=C(Nc1c(Br)cc2c(c1Br)Cc1cc([N+](=O)[O-])ccc1-2)C(Cl)Cl | -30.1% |
| O=C(COC(=O)/C=C/c1ccc(Cl)cc1)NC1CCS(=O)(=O)C1 (stereo not drawn) | -27.7% |
| Cc1ccc(C2=NN(C(=O)CSc3nc(N)cc(N)n3)C(c3ccco3)C2)cc1 (stereo not drawn) | 9.43% |
| CC(=O)N1Cc2cc(C(=O)NCc3cccc(F)c3)nc(-c3cccc(C4=CCCCC4)c3)c2[C@H]1CCO | 24.6% |
| CC(=O)Nc1ccc(S(=O)(=O)N2CCCC2C(=O)O)cc1 (stereo not drawn) | 0.16% |
| O=C(Nc1nc2ccc([N+](=O)[O-])cc2s1)c1ccc(S(=O)(=O)N2CCCc3ccccc32)cc1 | 64.6% (active) |
| CCc1ccc(NC(=O)Nc2ccncc2)cc1 | -5.44% |
| CN(c1ccc(OCC(=O)OCC(=O)Nc2cccc([N+](=O)[O-])c2)cc1)S(=O)(=O)c1ccc(F)cc1 | -9.04% |
| CCc1oc(-c2ccc(OC)cc2)c(C(=O)OCCCCCO)c1C(C)OCCO (stereo not drawn) | -8.4% |
| CCCCN1C(=O)C(CC(=O)NCc2cccs2)CC(C(=O)N2CCCCCC2)=C1C (stereo not drawn) | -6.58% |

| SMILES | inhibition |
| --- | --- |
| O=S(=O)(NCC1CCCO1)c1ccc2ccccc2c1 (stereo not drawn) | -2.08% |
| CN(Cc1ccccc1)C(=O)[C@@H]1CCCN1C(=O)[C@@H]1CCCN1C(=O)c1c(F)cccc1F | 12.3% |
| COc1cc(C(=O)Nn2c(O)c(C3=c4ccccc4=NC3=O)sc2=S)ccc1O | 4.56% |
| O=C1CC[C@@H](C(=O)N2CSC[C@@H]2C(=O)Nc2ccc(C(F)(F)F)cc2)N1 | 22.5% |
| CCOc1cccc(/C=C/c2ccc3ccccc3n2)c1OC(C)=O | 60% (active) |
| COc1ccc(C(=O)O)cc1S(=O)(=O)NCc1cccnc1 | 16.8% |
| COC(=O)C1NN=C(C(=O)c2ccc(Br)cc2)C1c1cccc(Br)c1 (stereo not drawn) | 48.4% |
| Cc1nc(CNS(=O)(=O)c2ccc(Oc3ccccc3)cc2)cs1 | 23.5% |
| CCCCC(CC)C(=O)Nc1ccc(Cl)cn1 (stereo not drawn) | -8.67% |
| COc1ccc(CCNC(=S)NC(=O)/C=C/c2ccc(C)cc2)cc1OC | -15.4% |
| CC(C)C(C(=O)NC1CCCCC1)N(CC1CCCO1)C(=O)CNS(=O)(=O)c1ccc(F)cc1 (stereo not drawn) | 8.87% |
| CC1(C(=O)NS(=O)(=O)c2cccs2)CCN1C(=O)Cc1ccc(-c2ccccc2)cc1 (stereo not drawn) | 6.14% |
| COCCCNC(=O)CNC(=O)c1nn(-c2ccc(OC)cc2)c(=O)c2ccccc12 | 23.9% |
| Cc1cc([N+](=O)[O-])nn1CC(=O)Nc1ccc(Cc2ccncc2)cc1 | 8.17% |
| CCC(=O)Nc1nnc(S(=O)(=O)N2CCCc3ccccc32)s1 | -3.9% |
| COc1ccc(C(=O)N2CCCCC2c2cc(C(=O)Nc3ccccc3)no2)cc1 (stereo not drawn) | -7.61% |
| O=C(NCCOc1ccccc1)c1ccccc1 | 54.9% (active) |
| Cc1ccc(S(=O)(=O)N2CCC(=O)N([C@H](COCc3ccccc3)C(C)C)CC2)cc1 | -20.6% |
| C=CCC[C@H](CCCCC)OC(=O)/C=C/[C@H](O)[C@@H](O)C[C@@H](O)CC=C | 2.69% |
| CC1(C)CCSC(/C=C/c2ccccc2)=N1 | 71.7% (active) |
| O=C(CN1CCN(S(=O)(=O)c2ccc(F)cc2)CC1)NC1CC1 | 0.09% |
| COC(=O)C1[C@H]2SC(C)(C)C(C(=O)OC)N2C(=O)N1Cc1nc2ccccc2s1 (stereo partly drawn) | 10% |

| SMILES | inhibition |
| --- | --- |
| Cc1ccc(C(=O)O/N=C(\N)c2ccccn2)cc1Cl | 92.3% (active) |
| O=C(Nc1ccc2c(c1)CCC2)c1cccc(S(=O)(=O)N2CCN(c3ccc(F)cc3)CC2)c1 | 65% (active) |
| O=C(CN1C(=O)/C(=C\c2ccccc2F)SC1=S)Nc1nc2ccccc2s1 | 29.6% |
| CS(=O)(=O)N(CC(=O)N/N=C/c1ccccn1)c1ccc(Oc2ccccc2)cc1 | 4.09% |
| COc1cc(C(F)(F)F)nc2c(Br)c(C(C)(C)C)nn12 | 15.2% |
| O=C(CN1CCN(S(=O)(=O)c2ccc(Br)cc2)CC1)Nc1ccccc1C(=O)c1ccccc1 | -6.36% |
| CCC(c1nnnn1-c1ccc2c(c1)OCCO2)N1CCN(c2ccc(C(F)(F)F)cn2)CC1 (stereo not drawn) | 30.4% |
| COCCCNc1nc2ccccc2nc1NS(=O)(=O)c1ccc(F)cc1 | 19.1% |
| COc1ccc(CNc2c(CO)cnc3c2cnn3C)cc1 | -5.49% |
| NS(=O)(=O)c1ccc(NC(=O)COC(=O)c2c3c(nc4ccccc24)/C(=C\c2ccc4c(c2)OCO4)CCC3)cc1 | 55.8% (active) |
| CCN(C(=O)CSc1nnc2ccccn12)C1CCS(=O)(=O)C1 (stereo not drawn) | 7.23% |
| COc1ccc(C(=O)OCC(=O)c2ccc(Cl)s2)c(OC)c1OC | -38.7% |
| Clc1cccc(N=C2NN=C(c3ccc4c(c3)OCCO4)CS2)c1 | 84.4% (active) |
| Cc1cc(NC(=O)CSc2nnnn2-c2ccc(F)cc2)no1 | -11.5% |
| CC(C)[C@H](NC(=O)c1ccccc1F)C(=O)Nc1cccc(S(=O)(=O)N2CCOCC2)c1 | 12.8% |
| O=c1cc(CO)oc(C(Nc2cccc(C(F)(F)F)c2)c2ccccn2)c1O (stereo not drawn) | -5.67% |
| NS(=O)(=O)c1ccc2nc(NC(=O)C3=COCCO3)sc2c1 | 24.4% |
| Oc1cc(O)c2c(c1)OC(c1ccc(O)c(O)c1)C(O)C2 (stereo not drawn) | -8.69% |
| N/C(Cc1ccc([N+](=O)[O-])cc1)=N\OC(=O)COc1ccc2ccccc2c1 | -1.78% |
| CN(c1ccccc1)S(=O)(=O)c1cc(C(=O)N2CCN(c3ncccn3)CC2)ccc1Cl | -62.5% |
| COc1cccc2cc(C(N)=O)/c(=N\NC(=O)c3ccccc3)oc12 | 91.4% (active) |
| O=C(NC(Nc1nc2ccc([N+](=O)[O-])cc2s1)(C(F)(F)F)C(F)(F)F)c1ccccc1 | 57.6% (active) |

| SMILES | inhibition |
| --- | --- |
| O=C(/C=C/NCc1ccc(F)cc1)c1ccccc1 | -22.1% |
| CSc1ccccc1NC(=O)COC(=O)CCCOc1ccc(C)cc1 | -5.19% |
| CCOc1ccc(Br)cc1S(=O)(=O)N1CCC(C(=O)O)CC1 | 0.18% |
| O=C(NCc1ccccc1)C1c2ccccc2OCC(=O)N1CCCN1CCOCC1 (stereo not drawn) | -1.12% |
| CC1CN(c2cc(=O)n(Cc3ccc(F)cc3)c(=O)[nH]2)CC(C)O1 (stereo not drawn) | -5.29% |
| CCOc1ccc(S(=O)(=O)NCC2CCCO2)cc1 (stereo not drawn) | -13.5% |
| Cc1cccc(NC(=O)/C=C/c2ccc3c(c2)OCO3)n1 | 23.5% |
| Cn1c(=O)c2cc(NC(=O)NCCc3cccs3)ccc2n1Cc1cccc(C(F)(F)F)c1 | 4.52% |
| CN(Cc1ccc(F)cc1)C(=O)CN1C(=O)c2ccccc2S1(=O)=O | 7.88% |
| COc1cccc(/C=C/c2ccc3ccccc3n2)c1OC(C)=O | 86.8% (active) |
| C/C(=N\NC(=O)c1ccc(C)cc1)C1C(=O)c2ccccc2C1=O | -2.62% |
| CC(=O)c1ccc(NC(=O)c2ccc3c(Cl)c4c(nc3c2)CCCC4)cc1 | 40.1% |
| COc1ccc(N2CCN(C(=O)C3CCN(S(=O)(=O)c4ccc(C)cc4)CC3)CC2)cc1 | -13.2% |
| CCc1ccccc1OCC(=O)Nc1ccc2c(c1)OCCO2 | -1.57% |
| O=C(COC(=O)c1ccccn1)NNC(=O)c1ccc([N+](=O)[O-])cc1 | -4.89% |
| O=C(NCCc1ccc(F)cc1)c1n[nH]c2ccccc12 | -18.2% |
| Cc1nnc(SC(C(=O)Nc2cc(Cl)cc(Cl)c2)c2ccccc2)[nH]c1=O (stereo not drawn) | -1.44% |
| CCOC(=O)c1cc(-c2sc(NC(=O)c3ccccc3)nc2C)n(CCO)n1 | -0.09% |
| CCOC(=O)C1CCCCN1Cc1ccc(OC)c(OC)c1OC (stereo not drawn) | -2.28% |
| O=C(Nc1cccc(S(=O)(=O)Nc2ccc(Cl)cc2)c1)c1ccc2c(c1)OCCO2 | 78.2% (active) |
| O=C(CSc1cccc[n+]1[O-])c1ccc(-c2ccccc2)cc1 | 2.59% |
| CN(C)S(=O)(=O)c1ccc(N2CCCC2)c(C(=O)Nc2cccc(F)c2)c1 | 0.2% |
